Laboratory results: PubChem BioAssay (NCATS)
Results filed as inconclusive are left out. Activity calls are given as the source filed them. Calls follow the shape of the dose curve; as a rule, active = well fitted curve in the direction sought with a large enough effect; inconclusive = small, poorly fitted or top-dose-only effect, or another doubt; inactive = no such curve, though single readings can be large; an effect the other way counts as inactive or inconclusive.

Key:
CAOV3 = test: Primary qHTS to identify gynecologic anti-cancer compounds using libraries of approved drugs and bioactive compounds (AID 1345084); conditions: Gynecologic cancer cell panel viability, ATPlite luminescence, 48 h; series mostly up to 57.5 µM; also: nearly all actives have a fitted effect of over 55% in size
Outline: (§1)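 Measured: luminescence after ATPlite addition (15 min, RT). Exposure: 48 h, 37 C, 5% CO2.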

CASKI = test: as above; conditions: Gynecologic cancer cell panel viability, ATPlite luminescence, 48 h; series mostly up to 57.5 µM
Outline: as §1

Es-2 = test: as above; conditions: Gynecologic cancer cell panel viability, ATPlite luminescence, 48 h; series mostly up to 57.5 µM
Outline: as §1

HeLa = test: as above; conditions: Gynecologic cancer cell panel viability, ATPlite luminescence, 48 h; series mostly up to 57.5 µM
Outline: as §1

Hek293T = test: as above; conditions: Gynecologic cancer cell panel viability, ATPlite luminescence, 48 h, control line for the selectivity index; series mostly up to 57.5 µM
Outline: as §1

JEG-3 = test: as above; conditions: Gynecologic cancer cell panel viability, ATPlite luminescence, 48 h; series mostly up to 57.5 µM
Outline: as §1

OV90 = test: as above; conditions: Gynecologic cancer cell panel viability, ATPlite luminescence, 48 h; series mostly up to 57.5 µM
Outline: as §1

PA-1 = test: as above; conditions: Gynecologic cancer cell panel viability, ATPlite luminescence, 48 h; series mostly up to 57.5 µM
Outline: as §1

SKOV3 = test: as above; conditions: Gynecologic cancer cell panel viability, ATPlite luminescence, 48 h; series mostly up to 57.5 µM
Outline: as §1

Tov-21-G = test: as above; conditions: Gynecologic cancer cell panel viability, ATPlite luminescence, 48 h; series mostly up to 57.5 µM
Outline: as §1

Tov112D = test: as above; conditions: Gynecologic cancer cell panel viability, ATPlite luminescence, 48 h; series mostly up to 57.5 µM
Outline: as §1

[1] = qHTS assay to identify inhibitors of the type 1 interferon - major histocompatibility complex class I in skeletal muscle: Counter screen cell viability and HiBit confirmation (AID 1347412); conditions: iHSKM muscle cells + IFN-b, HiBiT or CellTiter-Glo, 24 h; for Potency: HiBiT; for activity change, negative = inhibition: Viability, at 45.9 µM (top of the series); as to all read-outs here: nearly all actives have a fitted effect of over 60% in size
Outline: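 Human myoblast knock-in line, 4.0 ng/ml IFN-beta stimulation, 24 h compound treatment. Endpoints: HiBiT lytic luminescence (HLA-B level) and CellTiter Glo (ATP). Dosing 12 concentrations, 3-fold steps, 46 uM highest final.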
% is scaled to controls: 0 for no effect and ±100 for the full control effect; potency is read from the fitted curve at half-maximal effect.

CC1=C(C(=O)OCc2ccccc2)C(c2ccc(-c3ccccc3)cc2)NC(=O)N1CCCCCC(=O)O (stereo not given)
inactive: Potency (CAOV3) | Potency (CASKI) | Potency (Es-2) | Potency (HeLa) | Potency (Hek293T) | Potency (JEG-3) | Potency (OV90) | Potency (PA-1) | Potency (SKOV3) | Potency (Tov-21-G) | Potency (Tov112D)

C=C1C(=O)O[C@H]2C1[C@H](OC(=O)/C(=C/CO)COC(=O)/C(C)=C/CO)CC(=C)[C@@H]1CC(=O)[C@@H](C)[C@@H]12 (stereo not given in full)
inactive: Potency (CAOV3) | Potency (CASKI) | Potency (HeLa) | Potency (Hek293T) | Potency (OV90) | Potency (Tov112D)

COc1cc2ncnc(Nc3ccc(F)c(Cl)c3)c2cc1NC(=O)/C=C/CN1CCCCC1
inactive: Potency (OV90)
active: Potency (CAOV3) 22.4 µM | Potency (SKOV3) 10 µM | Potency [1] 19.8 µM

COc1ccc(-c2cnc(-c3cccc4c3-c3ccccc3C4=O)o2)cc1
active: Potency (Es-2) 0.158 µM | Potency (HeLa) 0.199 µM | Potency (JEG-3) 2 µM | Potency (PA-1) 0.355 µM | Potency (SKOV3) 0.158 µM | Potency (Tov-21-G) 0.141 µM | Potency (Tov112D) 0.178 µM
inactive: Potency (CAOV3)

COc1cc(C(=O)NC2CCN(C)CC2)ccc1Nc1ncc2c(n1)N(C1CCCC1)CC(F)(F)C(=O)N2C
active: Potency (CAOV3) 25.1 µM | Potency (OV90) 22.4 µM | Potency (PA-1) 0.251 µM | Potency (SKOV3) 15.8 µM

O=C(O)[C@@H]1C[C@H]2C[C@@H](CCc3nn[nH]n3)CC[C@H]2CN1
inactive: Potency (CASKI) | Potency (Es-2) | Potency (HeLa) | Potency (Hek293T) | Potency (JEG-3) | Potency (OV90) | Potency (PA-1) | Potency (Tov-21-G) | Potency (Tov112D)

Cn1nnc(-c2ccc(-c3ccc(N4C[C@H](COP(=O)(O)O)OC4=O)cc3F)cn2)n1
active: Potency (CASKI) 12.6 µM | Potency (OV90) 20 µM
inactive: Potency (CAOV3)

CC(=O)N1CCN(C(=O)Cc2ccc(Nc3ncc(F)c(Nc4ccc(C(=O)Nc5ccccc5Cl)cc4)n3)cc2)CC1
active: Potency (CAOV3) 31.6 µM | Potency (HeLa) 7.94 µM | Potency (PA-1) 11.2 µM | Potency (SKOV3) 22.4 µM | Potency (Tov-21-G) 25.1 µM | Potency (Tov112D) 3.98 µM
inactive: Potency (JEG-3) | Potency (OV90)

Cc1ccc(NC(=O)Nc2cc(C(F)(F)F)ccc2F)cc1Nc1ccc2c(c1)NC(=O)/C2=C\c1ccc[nH]1
inactive: Potency (CASKI) | Potency (Es-2) | Potency (HeLa) | Potency (Hek293T) | Potency (JEG-3) | Potency (OV90) | Potency (PA-1) | Potency (Tov-21-G) | Potency (Tov112D) | activity change, negative = inhibition [1] -28%
active: Potency [1] 31.3 µM

C=C1C(=O)O[C@H](CCC)[C@H]1C(=O)O
inactive: Potency (CAOV3) | Potency (Es-2) | Potency (HeLa) | Potency (Hek293T) | Potency (JEG-3) | Potency (OV90) | Potency (PA-1) | Potency (Tov-21-G) | Potency (Tov112D)

C#CCN(Cc1cc2c(=O)[nH]c(C)nc2cc1Br)c1ccc(C(=O)NCc2cccnc2)cc1
active: Potency (CASKI) 0.447 µM

CC(O)c1cc(C(=O)N[C@@H](C)Cn2ccc(-c3ccc(C#N)c(Cl)c3)n2)n[nH]1 (stereo not given in full)
inactive: Potency (CAOV3) | Potency (OV90)

Cc1cc(-c2cc(O)ccc2Cl)cc2nnc(Nc3ccc(OCCN4CCCC4)cc3)nc12
active: Potency (CAOV3) 11.2 µM | Potency (SKOV3) 28.2 µM

Cc1cc(OCc2nnc(SC3CCCC3)n2-c2cccnc2)ccc1-c1ccc(S(C)(=O)=O)cc1
active: Potency (CAOV3) 31.6 µM | Potency (HeLa) 31.6 µM | Potency (OV90) 1.78 µM | Potency (PA-1) 12.6 µM | Potency (SKOV3) 0.794 µM | Potency (Tov-21-G) 28.2 µM | Potency (Tov112D) 31.6 µM
inactive: activity change, negative = inhibition [1] -25.3%

CC1(C)C2CC(OC3OC(COC4OCC(O)(CO)C4O)C(O)C(O)C3O)C1(C)CC2O (stereo not given)
inactive: Potency (CAOV3) | Potency (CASKI) | Potency (OV90)

CS(=O)(=O)N(CC(=O)NCC1CC1)c1cc(C(F)(F)F)ccc1Cl
inactive: Potency (CAOV3) | Potency (Es-2) | Potency (HeLa) | Potency (Hek293T) | Potency (JEG-3) | Potency (OV90) | Potency (PA-1) | Potency (SKOV3) | Potency (Tov-21-G) | Potency (Tov112D)

CC1(C)CC(=O)C2=C(C1)NC(=S)NC2c1cccc(O)c1 (stereo not given)
active: Potency (CAOV3) 3.55 µM | Potency (HeLa) 7.94 µM | Potency (Tov-21-G) 1.26 µM | Potency (Tov112D) 0.891 µM
inactive: Potency (OV90)

CNC(=O)c1ccccc1Nc1nc(Nc2ccc3c(c2OC)CCCC(N2CCN(CCO)CC2)C3)ncc1Cl (stereo not given)
inactive: Potency (JEG-3)
active: Potency (CAOV3) 10 µM | Potency (CASKI) 17.8 µM | Potency (PA-1) 11.2 µM | Potency (SKOV3) 3.98 µM | Potency (Tov-21-G) 10 µM

C=C(C)C(=O)OC1CC2(C)OC(=CC2=O)C(=C)CC2OC(=O)C(COC)C12 (stereo not given)
inactive: Potency (CAOV3) | Potency (HeLa) | Potency (JEG-3) | Potency (OV90) | Potency (Tov112D)

CN1CCN(Cc2ccc(-c3cnc4[nH]cc(-c5ccc6[nH]ccc6c5)c4c3)cc2)CC1
active: Potency (CAOV3) 22.4 µM | Potency (Es-2) 22.4 µM | Potency (HeLa) 31.6 µM | Potency (OV90) 10 µM | Potency (PA-1) 12.6 µM | Potency (SKOV3) 14.1 µM | Potency (Tov-21-G) 20 µM

NC(=O)c1cccc2cn(-c3ccc(C4CCCNC4)cc3)nc12 (stereo not given)
inactive: Potency (CAOV3) | Potency (CASKI) | Potency (HeLa) | Potency (Hek293T) | Potency (JEG-3) | Potency (OV90) | Potency (SKOV3) | Potency (Tov-21-G)
